# Hit rate of the full screen: of about 10,000 compounds, about 20 (0.2%) were called active.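 Rule for the calls: active = a compound raising TNF-alpha-driven VCAM-1 surface staining, with its hit status upheld on visual or statistical review; inactive = the rest, including hits rejected on review.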 This excerpt belongs to a sample that is enriched for actives.
# Assay: enhancers of VCAM-1 display on endothelial cells, cell-based, plate reader, pooled HUVEC, TNFa stimulus (AID 455);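 for augmentation: 0% = TNFa plus DMSO wells and 100% = a visually confirmed top hit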
# Conditions: HUVEC TNFa-induced VCAM-1 immunofluorescence; stronger effect = higher value, 100% set by best visually verified hit,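 tested at 5 µM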
row,Structure (SMILES),augmentation
1,COc1cc(-c2nc(S(=O)(=O)c3ccccc3)c(N3CCOCC3)o2)cc(OC)c1OC,inactive
2,O=C(OC1CCOC1=O)c1ccc2ccccc2n1 (centres undefined),inactive
3,CC1(C)Cc2ccccc2C(N)=C1C#N,inactive
4,O=C(NCCN1CCOCC1)NC1(C(F)(F)F)Oc2ccc(Cl)cc2O1 (centres undefined),inactive
5,CCCCC(NS(=O)(=O)c1ccc(OC)cc1)C(=O)O (centres undefined),66.3% (active)
6,CCOc1cc(C2NC(=O)N(C)C(C)=C2C(=O)OC)cc(Br)c1O (centres undefined),inactive
7,CCCSc1nnc(N2C(=O)CC(c3ccsc3)C3=C2CCCC3=O)s1 (centres undefined),inactive
8,COc1cccc(NC(=O)CN2CCN(c3ccccc3F)CC2)c1,inactive
9,CN(C)c1ccc(C=Nc2ccc(N(C)C)cc2)cc1,inactive
10,COc1ccc(S(=O)(=O)NCCCN2CCOCC2)c2ccccc12,inactive
11,CCOc1ccc(NC(=O)CSc2nccn2C)cc1,inactive
12,CCCC(=O)NCCc1cc2c(C)ccc(C)c2[nH]c1=O,inactive
13,CC(C)N=c1cc2n(-c3ccc(Cl)cc3)c3ccccc3nc-2cc1Nc1ccc(Cl)cc1,74% (active)
14,CCC(C)(C)n1nnnc1C(c1ccc(OC)c(OC)c1)N1CCN(c2ccc(F)cc2)CC1 (centres undefined),inactive
15,CCCCn1nnc(NC(=O)c2cc3ccccc3o2)n1,inactive
16,Cc1ccc(NC(=O)CSc2nnc(NC(=O)CN3CCOCC3)s2)cc1,inactive
17,CCOc1ccccc1N1C(=O)CC(Sc2ncccc2C(=O)O)C1=O (centres undefined),inactive
18,Cc1cc(=O)n2nc(N3CCCC(C(=O)N4CCc5ccccc54)C3)sc2n1 (centres undefined),inactive
19,O=C(O)c1ccc2c3c(ncnc13)-c1ccccc1C2=O,inactive
20,O=c1cc(NCc2ccccc2)nc2n1CCCS2,inactive
21,CCCC(=O)Nc1cc(C)c2c(=O)oc3ccccc3c2n1,inactive
22,CC(=O)c1ccccc1NS(=O)(=O)c1c(C)nn(-c2ccccc2)c1C,inactive
23,CCOC(=O)CSc1nnc(CNC(=O)c2ccc(S(=O)(=O)N3CCCC3)cc2)n1C,inactive

row,Structure (SMILES),augmentation
1,Cc1ccc(C)c(CSc2nnc(CCN)o2)c1,inactive
2,CC(C)NC(=O)CSc1nc2ccccc2n1-c1ccccc1,inactive
3,COc1cc(NC(=O)C2CCCN2S(=O)(=O)c2cccc3cccnc23)cc(OC)c1OC (centres undefined),inactive
4,CCC(=O)N1CCc2cc(S(=O)(=O)CCC(=O)Nc3c(C)n(C)n(-c4ccccc4)c3=O)ccc21,70.3% (active)
5,O=C(Nc1nc(-c2ccc(S(=O)(=O)N3CCCCCC3)cc2)cs1)c1cccs1,inactive
6,O=C(c1ccccc1)c1ccc2nc[nH]c2c1,inactive
7,COCCn1c(-c2ccc(OC)c(OC)c2)nc2ccccc21,100% (active)
8,CCOc1cc(N2CCOCC2)c(OCC)cc1NC(=O)CSc1cccc[n+]1[O-],inactive
9,CC(C)n1nc(C(=O)Nc2nc3ccc(S(C)(=O)=O)cc3s2)c2ccccc2c1=O,inactive
10,CCOC(=O)c1cc(CC)sc1NC(=O)COC,inactive
11,CC(=O)Nc1ccc(Cl)cc1C(=O)O,inactive
12,O=c1c2[nH]c3ccccc3c2ncn1CCCn1ccnc1,inactive
13,O=C(c1ccc(S(=O)(=O)N2CCOCC2)cc1)N(c1ccc(F)cc1)C1C=CS(=O)(=O)C1 (centres undefined),inactive
14,O=C1c2ccccc2C(Nc2ccc3nc(-c4cccnc4)[nH]c3c2)N1Cc1ccco1 (centres undefined),inactive
15,CC1=C(C(=O)OC2CCCC2)C(c2ccc(C)o2)C2=C(CC(c3cccs3)CC2=O)N1 (centres undefined),inactive
16,COc1ccc(-c2nnc(SCC(=O)NC(=O)NCc3ccco3)o2)cc1,inactive
17,CCOC(=O)C1=C(C)NC2=C(C(=O)CC(C)(C)C2)C1c1ccc(N(C)C)cc1 (centres undefined),inactive
18,Cc1cc(C)n(-c2nc3sc4c(c3c3nnc(SCC(N)=O)n23)CC(C)(C)OC4)n1,inactive
19,CCCC(=O)Nc1cc(C)c(NC(=O)c2ccccn2)cn1,inactive
20,COc1cccc(NC(=O)N2CCC(N3CCCCC3)CC2)c1,inactive
21,CCc1cc2ccc(C)cc2nc1SCC(=O)N1CCN(C(=O)c2ccco2)CC1,inactive
22,O=C(CSc1nnc2ccccn12)NCCN1C(=O)CSC1=O,inactive
23,COc1ccc(-c2nnc(SCC(=O)NC(C)c3ccccc3)o2)cc1 (centres undefined),inactive

row,Structure (SMILES),augmentation
1,COc1ccc(NC(=O)c2ccco2)cc1NC(=O)c1cccs1,inactive
2,COc1cc2c(cc1OC)-c1cc(OCc3cccnc3)nc(=O)n1CC2,inactive
3,CCC(=O)N1CCc2cc(S(=O)(=O)CCC(=O)Nc3ccc(C)c(F)c3)ccc21,inactive
4,c1cncc(-c2nc3c4ccccc4nc(N4CCC(N5CCCCC5)CC4)n3n2)c1,inactive
5,Cc1ccc(C)c(N2CCN(C(=O)c3ccc(CS(=O)(=O)c4ccccc4C)o3)CC2)c1,inactive
6,CCOC(=O)NC(c1ccccc1)C1CCCCC1=O (centres undefined),inactive
7,COc1ccc(C(=O)Nc2nc(C)c(C(=O)N(C)C)s2)cc1OC,inactive
8,Cc1ccc(NC(=O)CSc2nnc(CSc3nc(C)cc(C)n3)n2Cc2ccco2)c(C)c1,inactive
9,Cc1cccc(C(=O)N2CCN(C(=O)c3cccc(C)c3)C(C)C2)c1 (centres undefined),inactive
10,COCc1nnc(SCC(=O)NC(C)c2ccccc2)n1-c1ccccc1 (centres undefined),inactive
11,COC(=O)Cc1c(C)c2ccc(OCC(=O)N3CCOCC3)cc2oc1=O,inactive
12,Cc1cc2c(=O)n(CC(=O)N3CCN(c4ccccc4)CC3)cnc2s1,inactive
13,CCOc1ccccc1N1CC(O)=C(c2nc3ccccc3s2)C1=N,inactive
14,O=C(O)CCC(=O)c1c[nH]c2ccccc12,inactive
15,Cc1ccc(Br)cc1S(=O)(=O)N1CCN(c2ccccc2)CC1,inactive
16,Cc1cc(C)nc(N2CCCC(C(=O)Nc3nc4ccc(S(C)(=O)=O)cc4s3)C2)n1 (centres undefined),inactive
17,C=CCn1c(-c2ccc(OC)cc2)nc2ccccc21,inactive
18,COc1ccc(-c2noc(C3CCCN(C(=O)CCc4ccccc4)C3)n2)cc1 (centres undefined),inactive
19,O=c1c2cn[nH]c2nc(SCc2ccc3c(c2)OCCO3)n1-c1ccccc1,inactive
20,CCOC(=O)C1=C(C)NC(=O)NC1c1ccc(OCCO)c(OC)c1 (centres undefined),inactive
21,Cc1nc2cc(-n3ccc(=O)cc3)ccc2n1-c1ccccc1,inactive
22,CCn1c(=S)ccc2ccc(OC)cc21,inactive
23,N#CCCNCC1(c2ccccc2)CCCC1,inactive

row,Structure (SMILES),augmentation
1,COc1cc2[nH]c(=O)c(C(=O)NCCCN3CCCCC3)c(O)c2cc1OC,inactive
2,COc1ccccc1-c1nc(SCc2ccccn2)n[nH]1,inactive
3,O=C(C1CC1)N1CCc2cc(Br)cc(S(=O)(=O)N3CCOCC3)c21,inactive
4,O=c1oc2c3c4c(cc2cc1-c1nc2ccccc2[nH]1)CCCN4CCC3,100% (active)
5,CCCCN(CCCC)C(=O)CN(C)S(=O)(=O)c1ccc2c(c1)n(C)c(=O)c(=O)n2C,inactive
6,COc1ccc(S(=O)(=O)Nc2ccc(F)c(F)c2)cc1Cl,inactive
7,Cc1c(Cl)cccc1N1C(=O)c2ccccc2C1=O,inactive
8,CCOC(=O)c1ccc(N(CC(=O)NC2CCCC2)C(=O)CNC(=O)c2ccco2)cc1,inactive
9,O=C(NCCc1c[nH]c2ccccc12)c1cnc2n(c1=O)CCS2,inactive
10,CCc1ccccc1NC(=O)C(CC)Sc1nc2cc3c(cc2c(=O)n1Cc1ccco1)OCO3 (centres undefined),inactive
11,CCOC(=O)c1[nH]c(C)c(C(=O)Nc2ccc(Cl)cc2)c1C,inactive
12,Cc1ccnc(SCCn2c(N3CCCCC3)nc3c2c(=O)n(C)c(=O)n3C)n1,inactive
13,CCc1nnc(NC(=O)c2ccc(S(=O)(=O)NCC(C)C)cc2)s1,inactive
14,FC(F)Sc1nnc(-c2cccs2)n1-c1ccccc1,inactive
15,CCOC(=O)C1CN(S(=O)(=O)c2ccc(C)cc2)CCN1S(=O)(=O)c1ccc(C)cc1 (centres undefined),inactive
16,c1ccc(Cn2nnnc2C(c2cccs2)N2CCSCC2)cc1 (centres undefined),inactive
17,CSc1nc2c(ccc3ccccc32)o1,inactive
18,COc1cccc(NC(=O)N(CCCN2CCOCC2)C(C)c2cc3cccc(OC)c3o2)c1 (centres undefined),inactive
19,Cc1nc2cc(NC(=O)N3c4ccccc4CC3C)ccc2o1 (centres undefined),inactive
20,Oc1cccc(C=NCc2ccccc2)c1O,61.8% (active)
21,O=C(CNC(=O)c1cccs1)NCCN1CCN(c2ccccc2F)CC1,inactive
22,COc1ccc(C(=O)CN2C3=NCCCN3c3ccccc32)cc1OC,71.2% (active)
23,CCCc1ccc(C(C)NC(=O)c2cnccn2)cc1 (centres undefined),inactive

row,Structure (SMILES),augmentation
1,CCN1C(=O)c2cccc3c(NC(=O)c4ccc5c(c4)OCCO5)ccc1c23,inactive
2,Cc1ccn2cc(CCNC(=O)CC(C)(C)C)nc2c1,inactive
3,Cc1cc(NC(=O)CCCN2C(=O)c3cccnc3C2=O)no1,50.9% (active)
4,O=C(Nc1ccc2nc(-c3cccs3)[nH]c2c1)c1ccco1,72.4% (active)
5,COc1cccc(NC(=O)CSc2nnc(-c3cccs3)n2C)c1,inactive
6,Cn1cccc1-c1nc2ccc(NC(=O)c3ccco3)cc2[nH]1,65.1% (inactive)
7,CC(O)c1nc2ccccc2n1C1CCCCC1 (centres undefined),inactive
8,S=C(c1ccc(N2CCOCC2)cc1)N1CCCCC1,inactive
9,Cn1c(=O)cc(SCC(=O)NCc2cccnc2)c2ccccc21,inactive
10,O=C1CCCN1CCCNc1ncnc2c1[nH]c1ccc(Cl)cc12,inactive
11,CCOc1ccccc1C(=O)Nc1nnc(CC)s1,inactive
12,O=C(CN1CCN(Cc2ccc(F)cc2Cl)C1=O)NCCCN1CCOCC1,inactive
13,CCOC(=O)N1CCN(C(=O)COc2ccc(Br)cc2Cl)CC1,61.2% (inactive)
14,CN(Cc1ccccc1)S(=O)(=O)c1ccc(S(=O)(=O)N2CCN(CCC#N)CC2)cc1,inactive
15,CCCCOc1ccc(CSc2n[nH]c(C)n2)cc1,inactive
16,Nc1nc(N2C(=O)C3CC=CCC3C2=O)nn1-c1ccccc1 (centres undefined),inactive
17,CCC(=O)N1CCc2cc(S(=O)(=O)CCC(=O)Nc3nc(C)cs3)ccc21,inactive
18,Cn1c(Cc2ccccc2)nnc1SCC(=O)c1ccc(Br)s1,inactive
19,CCOC(=O)Cc1cc(=O)n2[nH]c(C)c(-c3ccc(OC)cc3)c2n1,inactive
20,COc1ccc(C(=O)N2CCCc3ccccc32)cc1,inactive
21,Cc1cc(C)c2c(n1)nn1c(C3CC3)cc(C(F)(F)F)nc21,inactive
22,Cc1csc(NC(=O)c2ccccc2C(=O)O)n1,inactive

# Source: PubChem BioAssay AID455 (Sanford-Burnham Center for Chemical Genomics, 2006)
